{"source": "PubChem BioAssay", "key": {"[1]": {"assay": "resazurin metabolic signal in HepG2 cells – cell-based, resazurin fluorescence, 24 h, PK04 Diversity Set, profiling panel (AID 1172)", "conditions": "HepG2 viability, higher = more signal"}, "[2]": {"assay": "budding yeast growth changes without added modifier – OD600, strain BY4716, 24 h, basal condition, primary screen (AID 1173)", "conditions": "S. cerevisiae BY4716 growth, OD600, 24 h; higher = more signal, called active from +8 up or from −8 down"}, "[3]": {"assay": "viability profiling in MM1S myeloma cells – cell-based, resazurin fluorescence, basal, 24 h, PK04 Diversity Set, profiling panel (AID 1174);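 note: MM1S multiple myeloma cell line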", "conditions": "higher = more signal, called active from +8 up or from −8 down"}, "[4]": {"molecular_target": "Dihydroorotate dehydrogenase (quinone), mitochondrial (Plasmodium falciparum (isolate 3D7)) (UniProt Q08210)", "sequence (Q08210 whole entry, looked up)": "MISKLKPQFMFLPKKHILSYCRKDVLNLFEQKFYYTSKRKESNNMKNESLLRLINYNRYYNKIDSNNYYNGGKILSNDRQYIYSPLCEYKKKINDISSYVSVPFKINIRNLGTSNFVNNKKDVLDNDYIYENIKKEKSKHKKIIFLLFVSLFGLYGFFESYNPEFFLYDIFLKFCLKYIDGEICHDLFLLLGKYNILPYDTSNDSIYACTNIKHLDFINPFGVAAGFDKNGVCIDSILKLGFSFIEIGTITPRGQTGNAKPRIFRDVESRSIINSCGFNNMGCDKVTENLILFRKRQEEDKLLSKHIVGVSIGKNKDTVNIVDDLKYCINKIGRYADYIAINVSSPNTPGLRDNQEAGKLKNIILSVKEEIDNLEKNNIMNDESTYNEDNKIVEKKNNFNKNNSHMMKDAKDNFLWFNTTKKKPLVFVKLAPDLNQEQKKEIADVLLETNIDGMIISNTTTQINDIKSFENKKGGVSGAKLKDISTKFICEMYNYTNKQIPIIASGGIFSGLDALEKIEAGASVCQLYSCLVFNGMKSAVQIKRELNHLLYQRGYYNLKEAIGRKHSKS", "assay": "inhibition of P. falciparum DHODH – biochemical, C-terminal His tag, absorbance 600 nm, primary screen (AID 1175);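 note: recombinant parasite enzyme with a five histidine tag at its C terminus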", "conditions": "PfDHODH enzyme, DCIP absorbance 600 nm; higher = more signal, called active from +8 up or from −8 down"}, "[5]": {"assay": "inhibition of PAO1 biofilm formation – strain PAO1, LB-PBS medium, absorbance 600 nm, primary screen (AID 1176)", "conditions": "P. aeruginosa PAO1 growth/biofilm, A600, 12 h; higher = more signal"}, "[6]": {"assay": "growth modulation of vineyard yeast isolate – strain RM11-1a, OD600, basal, 24 h, primary screen (AID 1177);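 note: cultures grown under basal conditions with no added stressor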", "conditions": "S. cerevisiae RM11-1a growth, OD600, 24 h; higher = more signal, called active from +8 up or from −8 down"}, "[7]": {"assay": "growth of efflux-deficient E. coli DRC39 – strain DRC39, OD650, 24 h, E. coli filamentation inducers, primary screen (AID 1178);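 note: growth measured as culture turbidity by optical density at 650 nm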", "conditions": "E. coli DRC39 acrAB, higher = more signal, called active from +8 up or from −8 down"}, "[8]": {"assay": "growth of efflux-deficient E. coli DRC39 – strain DRC39, OD650, 48 h, E. coli filamentation inducers, primary screen (AID 1179);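 note: screen aims at cell division blockers that make cells filament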", "conditions": "E. coli DRC39 delta-acrAB growth, higher = more signal, called active from +8 up or from −8 down"}, "[9]": {"assay": "viability profiling in RPMI8226 myeloma cells – cell-based, resazurin fluorescence, basal, 24 h, PK04 Diversity Set, profiling panel (AID 1180);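 note: RPMI8826 multiple myeloma cell line at 5000 cells per well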", "conditions": "higher = more signal"}, "[10]": {"molecular_target": "E3 ubiquitin-protein ligase XIAP (Homo sapiens) (UniProt P98170)", "sequence (P98170 whole entry, looked up)": "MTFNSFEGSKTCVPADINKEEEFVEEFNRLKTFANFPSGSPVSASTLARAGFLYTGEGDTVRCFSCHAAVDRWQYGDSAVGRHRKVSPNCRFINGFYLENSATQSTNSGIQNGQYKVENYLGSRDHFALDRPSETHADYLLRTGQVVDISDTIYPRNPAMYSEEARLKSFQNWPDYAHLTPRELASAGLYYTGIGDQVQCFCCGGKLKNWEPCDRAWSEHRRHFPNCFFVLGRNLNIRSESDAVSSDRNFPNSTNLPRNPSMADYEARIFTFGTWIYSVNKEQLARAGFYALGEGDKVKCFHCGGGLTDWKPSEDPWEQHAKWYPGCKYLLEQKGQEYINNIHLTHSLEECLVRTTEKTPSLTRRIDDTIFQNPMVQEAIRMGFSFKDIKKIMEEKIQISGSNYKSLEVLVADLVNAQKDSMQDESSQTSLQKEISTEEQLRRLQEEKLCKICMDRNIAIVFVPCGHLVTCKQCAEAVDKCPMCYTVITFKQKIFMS", "assay": "small molecules binding XIAP protein – biophysical, small-molecule microarray, fluorescence 635 nm, primary screen (AID 1181);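 note: score merges 667 nm emission and signal to noise over triplicate slides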", "conditions": "higher = more signal"}, "[11]": {"system": "XIP peptide (Xip251-270) binding", "assay": "XIP fragment 251-270 binding compounds – biochemical, small-molecule microarray, fluorescence 635/667 nm, 0.1 µg/mL protein, primary screen (AID 1182)", "conditions": "fluorescent protein binding, 635 nm, higher = more signal, called active from +8 up or from −8 down"}, "[12]": {"system": "XIP peptide (Xip251-270)", "assay": "compounds binding XIP fragment 251-270 – biochemical, small-molecule microarray, fluorescence 635/667 nm, 0.5 µg/mL protein, primary screen (AID 1183)", "conditions": "fluorescence 635 nm, higher = more signal"}, "[13]": {"assay": "blood-stage malaria parasite viability loss – strain 3D7, DAPI fluorescence, 100 nL, primary screen (AID 1184);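 note: parasites grown inside human red blood cells in medium with human serum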", "conditions": "P. falciparum 3D7 growth, 3 d, higher = more signal"}, "[14]": {"molecular_target": "Homeobox protein Hox-A13 (Mus musculus) (UniProt Q62424)", "sequence (Q62424 whole entry, looked up)": "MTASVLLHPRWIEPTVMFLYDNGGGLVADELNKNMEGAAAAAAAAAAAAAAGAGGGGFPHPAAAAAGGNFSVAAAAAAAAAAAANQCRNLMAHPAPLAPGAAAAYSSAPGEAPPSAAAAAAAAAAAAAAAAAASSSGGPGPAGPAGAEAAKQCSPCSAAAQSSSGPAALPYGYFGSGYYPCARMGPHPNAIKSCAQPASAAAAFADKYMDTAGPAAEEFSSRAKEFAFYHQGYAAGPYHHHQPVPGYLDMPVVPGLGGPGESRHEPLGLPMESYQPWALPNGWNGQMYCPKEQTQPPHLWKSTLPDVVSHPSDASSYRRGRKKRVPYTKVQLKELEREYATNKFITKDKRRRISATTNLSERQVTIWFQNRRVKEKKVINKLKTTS", "assay": "disruptors of Hoxa13 oligonucleotide interaction – biochemical, fluorescence polarization, labeled oligonucleotide, primary screen (AID 1185)", "conditions": "Hoxa13:DNA binding, 15 min, higher = more signal, called active from +8 up or from −8 down"}}, "note": "Active and inactive are the calls of the source. Unless noted, the rule behind the calls is not given here.", "data": [{"compound": "CCOC(=O)[C@H](CC(C)C)NC(=O)CCC1CC(OC(=O)NCCc2ccc(F)cc2)CC2(CCCC(COC(=O)NCc3ccccc3)O2)O1", "note": "(stereo not given in full)", "values": [{"measurement": "z-score", "setting": "[1]", "result": -0.816}, {"measurement": "z-score", "setting": "[2]", "result": "-0.849 (inactive)"}, {"measurement": "z-score", "setting": "[3]", "result": "0.409 (inactive)"}, {"measurement": "composite z-score", "setting": "[4]", "result": "-2.24 (inactive)"}, {"measurement": "z-score", "setting": "[5]", "result": "-0.613 (inactive)"}, {"measurement": "z-score", "setting": "[6]", "result": "-0.0385 (inactive)"}, {"measurement": "z-score", "setting": "[7]", "result": "-0.221 (inactive)"}, {"measurement": "z-score", "setting": "[8]", "result": "-0.565 (inactive)"}, {"measurement": "z-score", "setting": "[9]", "result": 0.185}, {"measurement": "composite z-score", "setting": "[10]", "result": -0.0333}, {"measurement": "composite z-score", "setting": "[11]", "result": "0.137 (inactive)"}, {"measurement": "composite z-score", "setting": "[12]", "result": 0.461}, {"measurement": "z-score", "setting": "[13]", "result": -2.06}, {"measurement": "z-score", "setting": "[14]", "result": "-7.01 (inactive)"}]}, {"compound": "c1ccc(C2NCCc3c2[nH]c2ccccc32)cc1", "note": "(stereo not given)", "values": [{"measurement": "z-score", "setting": "[1]", "result": 0.278}, {"measurement": "z-score", "setting": "[2]", "result": "-2.91 (inactive)"}, {"measurement": "z-score", "setting": "[3]", "result": "-0.104 (inactive)"}, {"measurement": "composite z-score", "setting": "[4]", "result": "-11 (active)"}, {"measurement": "z-score", "setting": "[5]", "result": "0.107 (inactive)"}, {"measurement": "z-score", "setting": "[6]", "result": "-0.104 (inactive)"}, {"measurement": "z-score", "setting": "[7]", "result": "-0.832 (inactive)"}, {"measurement": "z-score", "setting": "[8]", "result": "-1.79 (inactive)"}, {"measurement": "z-score", "setting": "[9]", "result": -0.326}, {"measurement": "composite z-score", "setting": "[10]", "result": 0.0043}, {"measurement": "composite z-score", "setting": "[11]", "result": "0.657 (inactive)"}, {"measurement": "composite z-score", "setting": "[12]", "result": 0.4}, {"measurement": "z-score", "setting": "[13]", "result": -0.811}, {"measurement": "z-score", "setting": "[14]", "result": "-0.654 (inactive)"}]}, {"compound": "COC(=O)[C@H](C)NC(=O)CCC1CC(OC(=O)NCc2cccc3ccccc23)CC2(CCCC(COC(=O)NCC3CCCCC3)O2)O1", "note": "(stereo not given in full)", "values": [{"measurement": "z-score", "setting": "[1]", "result": 1.14}, {"measurement": "z-score", "setting": "[2]", "result": "-0.201 (inactive)"}, {"measurement": "z-score", "setting": "[3]", "result": "0.486 (inactive)"}, {"measurement": "composite z-score", "setting": "[4]", "result": "-0.533 (inactive)"}, {"measurement": "z-score", "setting": "[5]", "result": "-0.127 (inactive)"}, {"measurement": "z-score", "setting": "[6]", "result": "0.617 (inactive)"}, {"measurement": "z-score", "setting": "[7]", "result": "0.0476 (inactive)"}, {"measurement": "z-score", "setting": "[8]", "result": "-0.399 (inactive)"}, {"measurement": "z-score", "setting": "[9]", "result": 1.23}, {"measurement": "composite z-score", "setting": "[10]", "result": -0.02}, {"measurement": "composite z-score", "setting": "[11]", "result": "0.0034 (inactive)"}, {"measurement": "composite z-score", "setting": "[12]", "result": 0.689}, {"measurement": "z-score", "setting": "[13]", "result": -1.96}, {"measurement": "z-score", "setting": "[14]", "result": "-2.34 (inactive)"}]}, {"compound": "C#CCCCON=C1C[C@@H](O)[C@@H](O)[C@@H]2[C@@H]3C(=O)N(Cc4ccccc4)C(=O)[C@@H]3CC[C@H]12", "values": [{"measurement": "z-score", "setting": "[1]", "result": 1.02}, {"measurement": "z-score", "setting": "[2]", "result": "-1.43 (inactive)"}, {"measurement": "z-score", "setting": "[3]", "result": "0.582 (inactive)"}, {"measurement": "composite z-score", "setting": "[4]", "result": "-0.794 (inactive)"}, {"measurement": "z-score", "setting": "[5]", "result": "0.495 (inactive)"}, {"measurement": "z-score", "setting": "[6]", "result": "-1.59 (inactive)"}, {"measurement": "z-score", "setting": "[7]", "result": "-0.039 (inactive)"}, {"measurement": "z-score", "setting": "[8]", "result": "-0.923 (inactive)"}, {"measurement": "z-score", "setting": "[9]", "result": 0.781}, {"measurement": "composite z-score", "setting": "[10]", "result": -0.256}, {"measurement": "composite z-score", "setting": "[11]", "result": "0.136 (inactive)"}, {"measurement": "composite z-score", "setting": "[12]", "result": -0.102}, {"measurement": "z-score", "setting": "[13]", "result": -0.677}, {"measurement": "z-score", "setting": "[14]", "result": "-3.05 (inactive)"}]}, {"compound": "CCOC(=O)CCN1C(=O)[C@H]2[C@H]3[C@H](O)[C@H](O)CC(=NOC[C@@H](O)COCc4ccco4)[C@H]3CC[C@H]2C1=O", "values": [{"measurement": "z-score", "setting": "[1]", "result": -0.749}, {"measurement": "z-score", "setting": "[2]", "result": "-11.7 (active)"}, {"measurement": "z-score", "setting": "[3]", "result": "-0.0452 (inactive)"}, {"measurement": "composite z-score", "setting": "[4]", "result": "-2.45 (inactive)"}, {"measurement": "z-score", "setting": "[5]", "result": "0.0122 (inactive)"}, {"measurement": "z-score", "setting": "[6]", "result": "-0.788 (inactive)"}, {"measurement": "z-score", "setting": "[7]", "result": "0.558 (inactive)"}, {"measurement": "z-score", "setting": "[8]", "result": "-0.899 (inactive)"}, {"measurement": "z-score", "setting": "[9]", "result": -0.424}, {"measurement": "composite z-score", "setting": "[10]", "result": 0.123}, {"measurement": "composite z-score", "setting": "[11]", "result": "0.378 (inactive)"}, {"measurement": "composite z-score", "setting": "[12]", "result": 0.328}, {"measurement": "z-score", "setting": "[13]", "result": -1.44}, {"measurement": "z-score", "setting": "[14]", "result": "-3.71 (inactive)"}]}]}
